# Reference: PubChem BioAssay (Tox21)
# “And” between values parts separate entries of the source, which are not always exact repeats. Identical values can stand only once. A number with no mark means an inactive call. Records with an inconclusive call do not appear. Entries that show only a call come without a potency. The source made the active and inactive calls. Unless noted, the call rests on the fitted dose curve; in most records, active means well fitted curve in the direction sought with a large enough effect in the repeat runs; inconclusive means weak or mixed curves; inactive means no such curve, though single readings can be large; an effect the other way counts as inactive or inconclusive.
# Tests used:
# [1] = qHTS assay for small molecules that induce genotoxicity in human embryonic kidney cells expressing luciferase-tagged ATAD5 (AID 651632); further: nearly all actives have a fitted effect of over 15% in size; further: potency means the concentration at half of the fitted maximal effect
# How it was run: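 Increased luciferase signal from ATAD5-tagged reporter cells indicates DNA-damage-driven ATAD5 induction. HEK293T cells are treated for 16 hr at 37C before detection with Amplite.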
# [2] = qHTS assay for small molecules that induce genotoxicity in human embryonic kidney cells expressing luciferase-tagged ATAD5 - cell viability (AID 651634; calls by dose curve; further: nearly all actives have a fitted effect of over 25% in size; further: potency means the concentration at half of the fitted maximal effect)
# How it was run: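 Cytotoxicity counterscreen in HEK293T cells bearing an ATAD5-luciferase reporter: live-cell protease activity measured by CellTiter-Fluor fluorescence after 15.5 hr compound exposure.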
# [3] = qHTS assay for small molecule disruptors of the mitochondrial membrane potential (AID 720635); further: potency means the concentration at half of the fitted maximal effect
# How it was run: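 HepG2 cells (2,000/well) attached overnight at 37C, then took compound for 1 hr at 37C, 5% CO2. Mito-MPS dye was added for 30 min; fluorescence was read at 490/535 nm (monomers) and 540/590 nm (aggregates).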
# [4] = qHTS assay to test for compound auto fluorescence at 590 nm (red) in HepG2 cells (AID 720674)
# How it was run: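 Rose Bengal sodium served as the red fluorophore standard. HepG2 monolayers (overnight attachment, MEM with 10% FBS) were exposed to test compounds for 1 hr at 37 C and read at Ex 540/Em 590 nm.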
# [5] = qHTS assay to test for compound auto fluorescence at 535 nm (green) in HepG2 cells (AID 720675)
# [6] = qHTS assay to test for compound auto fluorescence at 590 nm (red) in HEK293 cells (AID 720679)
# How it was run: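 Red-channel autofluorescence (Ex/Em 540/590 nm; Rose Bengal sodium reference) was measured after overnight 37C, 5% CO2 exposure of attached HEK293 cells, 2,000 per well in medium with 10% dialyzed FBS.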
# [7] = qHTS assay to test for compound auto fluorescence at 535 nm (green) in HEK293 cells (AID 720680)
# [8] = qHTS assay to test for compound auto fluorescence at 460 nm (blue) in HEK293 cell free culture (AID 720681)
# How it was run: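 Test compounds were pinned into cell-free culture medium (DMEM with 10% FBS) and fluorescence was read directly at Ex/Em 405/460 nm. Signals were expressed as fluorescence equivalents of triamterene, with DMSO vehicle as control.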
# [9] = qHTS assay to test for compound auto fluorescence at 535 nm (green) in HEK293 cell free culture (AID 720682)
# How it was run: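 Green-channel intensity (Ex/Em 485/535 nm) was recorded from compound-treated wells containing only DMEM with 10% FBS. Fluorescein provided the equivalency standard.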
# [10] = qHTS assay to test for compound auto fluorescence at 590 nm (red) in HepG2 cell free culture (AID 720684)
# How it was run: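 Red fluorescence (540 nm excitation, 590 nm emission) was measured after compound transfer into cell-free MEM supplemented with 10% FBS. Values are equivalencies against Rose Bengal sodium.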
# [11] = qHTS assay to test for compound auto fluorescence at 460 nm (blue) in HepG2 cell free culture (AID 720685)
# How it was run: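 Compound (23 nL) or DMSO pinned into cell-free MEM with 10% FBS; blue fluorescence read at 405/460 nm excitation/emission, expressed as auto-fluorescence equivalency to triamterene.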
# [12] = qHTS assay to test for compound auto fluorescence at 535 nm (green) in HepG2 cell free culture (AID 720686)
# [13] = qHTS assay to test for compound auto fluorescence at 460 nm (blue) in HepG2 cells (AID 720687)
# How it was run: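 Cells (2,000/well in MEM with 10% FBS) attached overnight at 37 C, then were exposed to compound or DMSO for 1 hr at 37 C, 5% CO2. Fluorescence read at Ex/Em 405/460 nm, expressed as triamterene-equivalent signal.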
# [14] = qHTS assay for small molecule agonists of the p53 signaling pathway - cell viability (AID 651633; calls by dose curve; further: nearly all actives have a fitted effect of over 30% in size; further: potency means the concentration at half of the fitted maximal effect)
# How it was run: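 p53RE-bla cells, seeded at 4,000 per well and rested 5 h at 37 C/5% CO2, received compounds in DMSO for 16 h at 37 C. CellTiter-Glo was then added, and luminescence was read after 30 min at room temperature to gauge cytotoxicity.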
# [15] = qHTS assay for small molecule disruptors of the mitochondrial membrane potential - cell viability (AID 720634; calls by dose curve; further: nearly all actives have a fitted effect of over 20% in size; further: potency means the concentration at half of the fitted maximal effect)
# How it was run: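 After overnight attachment at 37 C, HepG2 cells received compound or DMSO vehicle for 1 hr. Viability is then taken from ATP-driven luminescence following a 30 min room-temperature CellTiter-Glo step.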
# [16] = qHTS assay to test for compound auto fluorescence at 460 nm (blue) in HEK293 cells (AID 720678)
# How it was run: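 Blue-channel (Ex/Em 405/460 nm) intensity measured in HEK293 cultures after overnight compound exposure at 37C; signal expressed relative to triamterene. Cells plated 2,000 per well in 10% dialyzed FBS medium and allowed 4-5 hr to attach.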
# [17] = biological target: Glucocorticoid receptor (Homo sapiens) (UniProt P04150); assay: qHTS assay to identify small molecule agonists of the glucocorticoid receptor (GR) signaling pathway (AID 720691; active means well fitted activation curve with a large enough effect in the signal ratio in the repeat runs, not every such curve was filed as active; the % refers to the signal ratio)
# How it was run: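 Agonist mode in a HeLa line carrying a GRE-controlled beta-lactamase reporter. Compounds act for 18 h at 37 C before a 2 h room-temperature FRET substrate step and fluorescence reading.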
# [18] = biological target: Glucocorticoid receptor (Homo sapiens) (UniProt P04150); assay: qHTS assay to identify small molecule antagonists of the glucocorticoid receptor (GR) signaling pathway (AID 720692; active means well fitted inhibition curve with a large enough effect in the signal ratio in the repeat runs, not every such curve was filed as active; the % refers to the signal ratio)
# How it was run: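 Cells plated, rested 4 h at 37 C/5% CO2; compounds in DMSO pin-transferred; dexamethasone added to 5 nM final; 18 h at 37 C; B/G FRET substrate added, 2 h room temperature; fluorescence measured.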
# [19] = qHTS assay to test for compound auto fluorescence at 590 nm (red) in HEK293 cell free culture (AID 720683)
# How it was run: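 Tox21 10K library compounds were pinned into cell-free DMEM with 10% FBS and fluorescence was read at excitation 540 nm. Activity is expressed as Rose Bengal sodium equivalency.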
# Glucocorticoid receptor (Homo sapiens), sequence (P04150 whole entry, looked up): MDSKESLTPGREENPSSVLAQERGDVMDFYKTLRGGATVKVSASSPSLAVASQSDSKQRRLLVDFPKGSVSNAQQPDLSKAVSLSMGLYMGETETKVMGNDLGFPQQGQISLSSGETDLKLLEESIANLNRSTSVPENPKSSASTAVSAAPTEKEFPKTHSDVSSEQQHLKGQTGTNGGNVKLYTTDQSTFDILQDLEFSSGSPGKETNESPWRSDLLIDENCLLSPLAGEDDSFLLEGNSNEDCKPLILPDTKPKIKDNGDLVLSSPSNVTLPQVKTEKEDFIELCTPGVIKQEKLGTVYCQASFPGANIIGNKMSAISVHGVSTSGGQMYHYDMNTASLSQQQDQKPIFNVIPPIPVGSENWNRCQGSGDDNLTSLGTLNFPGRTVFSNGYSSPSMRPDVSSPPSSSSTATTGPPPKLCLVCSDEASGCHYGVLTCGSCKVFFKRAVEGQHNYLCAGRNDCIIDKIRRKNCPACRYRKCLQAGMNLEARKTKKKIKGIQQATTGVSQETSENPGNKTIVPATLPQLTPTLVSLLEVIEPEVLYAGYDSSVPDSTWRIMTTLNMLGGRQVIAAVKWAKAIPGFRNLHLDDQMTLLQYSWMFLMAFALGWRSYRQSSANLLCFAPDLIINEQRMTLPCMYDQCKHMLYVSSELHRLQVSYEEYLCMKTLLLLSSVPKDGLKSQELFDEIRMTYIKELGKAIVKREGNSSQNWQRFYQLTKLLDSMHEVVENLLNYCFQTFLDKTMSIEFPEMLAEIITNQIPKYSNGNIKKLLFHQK
SMILES,Potency [1],Potency [2],Potency [3],outcome [4],outcome [5],outcome [6],outcome [7],Potency [8],outcome [9],outcome [10],Potency [11],outcome [12],Potency [13],Potency [14],Potency [15],Potency [16],Potency [17],Potency [18],outcome [19]
CC(=O)Oc1ccc2c(c1)CC[C@@H]1[C@@H]2CC[C@]2(C)[C@@H](O)CC[C@@H]12,inactive,inactive,8.41 µM (active),inactive,inactive,inactive,inactive,inactive,inactive,inactive,inactive,inactive,inactive,–,–,–,–,–,–
CCCOCCOCCO,inactive,–,–,inactive,inactive,inactive,inactive,inactive,inactive,inactive,inactive,inactive,inactive,inactive,inactive,inactive,inactive,inactive,–
Cc1cc2nc3ccc(=[N+](C)C)cc-3sc2cc1N,inactive,–,3.76 µM (active),inactive,inactive,inactive,inactive,inactive,inactive,inactive,inactive,inactive,inactive,7.5 µM (active),–,inactive,–,–,–
OC(CCCN1CCCCC1)(c1ccccc1)c1ccccc1,inactive,–,–,inactive,inactive,inactive,inactive,inactive,inactive,inactive,inactive,inactive,inactive,inactive,inactive,inactive,–,–,inactive
C=CC(=C)CCCC(C)(C)OC(C)=O,inactive,–,inactive,inactive,inactive,inactive,inactive,inactive,inactive,inactive,inactive,inactive,inactive,inactive,–,inactive,inactive,inactive,inactive
CC1=C(/C=C/C(C)=C\C=C\C(C)=C\C(=O)O)C(C)(C)CCC1,inactive,inactive,–,inactive,inactive,inactive,inactive,inactive,inactive,inactive,inactive,inactive,inactive,–,inactive,inactive,–,–,inactive
O=C(CCCCCCCCC#CI)Oc1ccccc1,inactive,–,–,inactive,inactive,inactive,inactive,inactive,inactive,inactive,inactive,inactive,inactive,inactive,inactive,inactive,inactive,–,inactive
CCCCCCCCCCOS(=O)(=O)O,inactive,–,–,inactive,inactive,inactive,inactive,inactive,inactive,inactive,inactive,inactive,inactive,inactive,inactive,inactive,–,–,inactive
Cc1oc(C)c(C(=O)Nc2ccccc2)c1C,inactive,–,27.3 µM (active),inactive,inactive,inactive,inactive,–,inactive,inactive,inactive,inactive,inactive,–,inactive,inactive,inactive,–,inactive
Cc1oncc1C(=O)Nc1ccc(C(F)(F)F)cc1,5.07 µM (active) and 2.73 µM (active),–,–,inactive,inactive,inactive,inactive,inactive,inactive,inactive,inactive,inactive,inactive,inactive,61.1 µM (active),inactive,inactive,inactive,inactive
CCNC(=O)N1CCN(CCCC(c2ccc(F)cc2)c2ccc(F)cc2)CC1,inactive,–,–,inactive,inactive,inactive,inactive,inactive,inactive,inactive,inactive,inactive,inactive,inactive,–,inactive,inactive,–,inactive
COc1cc2c(cc1OC)-c1cc(=Nc3c(C)cc(C)cc3C)n(C)c(=O)n1CC2,inactive,29.8 µM (active),–,–,inactive,inactive,inactive,inactive,inactive,inactive,inactive,inactive,inactive,29.8 µM (active),–,–,–,–,–
COC(=O)CC(=O)C(C)(C)C,inactive,–,–,inactive,inactive,inactive,inactive,–,inactive,inactive,inactive,inactive,inactive,inactive,inactive,inactive,inactive,–,inactive
CC1=CC(O)CC(C)(C)C1 (stereo unspecified),inactive,–,–,inactive,inactive,inactive,inactive,inactive,inactive,inactive,inactive,inactive,inactive,inactive,inactive,–,inactive,–,inactive
O=Cc1c(Cl)cccc1Cl,inactive,–,–,inactive,inactive,inactive,inactive,inactive,inactive,inactive,inactive,inactive,inactive,inactive,inactive,inactive,inactive,–,inactive
CCCC1C(CC)=CC(CC)=CN1c1ccccc1 (stereo unspecified),inactive,inactive,–,inactive,inactive,inactive,inactive,inactive,inactive,inactive,inactive,inactive,inactive,–,–,inactive,inactive,–,inactive
